PubChem BioAssay AID1159580 (chemical genetic matrix, 2015)
Among all 5,500 compounds or so, about 2,000 (36%) were called active. Inconclusive results (about 18%) are left out. Cut-off read from the data, not from the text of the source: active = normalized growth mostly below about 0.91 (no sharp cut-off); inconclusive = no clear call, values can overlap the other calls; inactive = mostly above about 0.92. The list shows a part of the results.

Experiment: chemical genetic growth profiling, strain panel (AID 1159580);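 note: tested at 20 µM; growth read once vehicle control cultures reached saturation at 30 °C; 1 = growth at the plate median or of vehicle wells; lower values mean less growth of the strain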
Conditions: S. cerevisiae deletion strains, growth OD

Measured: normalized growth

CC(=O)O[C@H]1C[C@@]2(C)[C@H](c3ccoc3)OC(=O)[C@H]3O[C@]32[C@@]2(C)C1[C@]1(C)C(C[C@H]2OC(C)=O)C(C)(C)[C@H](OC(C)=O)C[C@@H]1OC(C)=O (stereo partly drawn)
inactive: locus YAL013W, strain DEP1, hits give low values 0.999 | locus YAL021C, strain ccr4, hits give low values 1.04 | locus YAL026C, strain drs2, hits give low values 0.97 | locus YAL030W, strain snc1, hits give low values 0.997 | locus YBL061C, strain skt5, hits give low values 0.993 | locus YBR009C, strain hhf1, hits give low values 1.05 | locus YBR021W, strain FUR4, hits give low values 1.02 | locus YBR023C, strain chs3, hits give low values 1 | locus YBR171W, strain sec66, hits give low values 0.958 | locus YBR229C, strain ROT2, hits give low values 0.949 | locus YBR231C, strain swc5, hits give low values 1 | locus YBR279W, strain paf1, hits give low values 0.998 | locus YCL011C, strain gbp2, hits give low values 0.998 | locus YCL016C, strain dcc1, hits give low values 1.05 | locus YCL029C, strain bik1, hits give low values 0.971 | locus YCL061C, strain MRC1, hits give low values 1 | locus YCL069W, strain vba3, hits give low values 0.975 | locus YCR088W, strain abp1, hits give low values 0.99 | locus YDL005C, strain med2, hits give low values 0.968 | locus YDL035C, strain GPR1, hits give low values 0.968 | locus YDL040C, strain nat1, hits give low values 0.99 | locus YDL074C, strain BRE1, hits give low values 0.999 | locus YDL101C, strain DUN1, hits give low values 0.974 | locus YDL134C, strain PPH21, hits give low values 0.986 | locus YDL185W, strain tfp1, hits give low values 0.953 | locus YDL192W, strain arf1, hits give low values 0.992 | locus YDR001C, strain nth1, hits give low values 0.989 | locus YDR069C, strain doa4, hits give low values 0.972 | locus YDR101C, strain arx1, hits give low values 0.946 | locus YDR137W, strain rgp1, hits give low values 1 | locus YDR159W, strain sac3, hits give low values 0.918 | locus YDR162C, strain NBP2, hits give low values 1.01 | locus YDR195W, strain ref2 0.981 | locus YDR297W, strain sur2, hits give low values 0.982 | locus YDR318W, strain mcm21, hits give low values 0.973 | locus YDR334W, strain swr1, hits give low values 0.975 | locus YDR335W, strain msn5, hits give low values 0.997 | locus YDR388W, hits give low values 0.983 | locus YDR392W, strain spt3, hits give low values 1 | locus YDR502C, strain sam2, hits give low values 0.987 | locus YEL003W, strain gim4, hits give low values 0.967 | locus YEL037C, strain rad23, hits give low values 0.989 | locus YEL061C, strain CIN8 (second series), hits give low values 0.978 | locus YEL061C, strain CIN8, hits give low values 0.997 | locus YER015W, strain faa2, hits give low values 0.997 | locus YER016W, strain bim1, hits give low values 0.98 | locus YER110C, hits give low values 0.974 | locus YER111C, strain swi4, hits give low values 0.979 | locus YER155C, strain BEM2 (second series), hits give low values 1.02 | locus YER155C, strain BEM2, hits give low values 1.01 | locus YER167W, strain BCK2, hits give low values 0.981 | locus YFR010W, strain ubp6, hits give low values 0.955 | locus YGL078C, strain dbp3, hits give low values 0.972 | locus YGL086W, strain mad1, hits give low values 0.996 | locus YGL167C, strain pmr1, hits give low values 0.99 | locus YGL173C, strain kem1, hits give low values 0.964 | locus YGL227W, strain vid30, hits give low values 0.983 | locus YGL240W, strain doc1, hits give low values 0.978 | locus YGL248W, strain PDE1, hits give low values 0.989 | locus YGR135W, strain pre9, hits give low values 1 | locus YGR252W, strain gcn5, hits give low values 0.94 | locus YHR013C, strain ard1, hits give low values 1.01 | locus YHR027C, strain rpn1, hits give low values 0.993 | locus YHR030C, strain SLT2, hits give low values 0.991 | locus YHR079C, strain IRE1 (second series), hits give low values 0.991 | locus YHR094C, strain hxt1, hits give low values 0.975 | locus YHR129C, strain ARP1, hits give low values 0.995 | locus YHR142W, strain chs7, hits give low values 1 | locus YHR200W, strain rpn10, hits give low values 0.977 | locus YIL066C, strain RNR3, hits give low values 0.949 | locus YIL073C, strain SPO22, hits give low values 0.949 | locus YIL125W, strain kgd1, hits give low values 0.983 | locus YIR030C, strain dcg1, hits give low values 0.981 | locus YJL092W, strain hpr5, hits give low values 0.973 | locus YJL095W, strain BCK1 (second series), hits give low values 0.977 | locus YJL095W, strain BCK1, hits give low values 1.02 | locus YJL115W, strain asf1, hits give low values 0.987 | locus YJL129C, strain trk1, hits give low values 0.966 | locus YJL134W, strain LCB3, hits give low values 0.989 | locus YJL154C, strain vps35, hits give low values 0.996 | locus YJL164C, strain tpk1, hits give low values 1.02 | locus YJL166W, strain qcr8, hits give low values 0.976
active: locus YGL253W, strain hxk2, hits give low values 0.907
